± gives the standard deviation.

For one assay, the system named is MILI (PIWIL2) piRISC loaded with L1MC piRNA (26 nt). Kind of assay: pre-steady-state target cleavage rate (min^-1); guide: L1MC piRNA 5'p-UAACUAAAUACUAUGCAAGCUGUAGG; MIWI and MILI are mouse PIWI proteins and EfPiwi is from a freshwater sponge; tags in brackets are library labels; higher = faster piRNA-guided slicing of the target. Particulars: auxiliary factor: 500 nM mouse GTSF1. The method in brief:
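Cleave-'n-Seq: a transcribed, DNA-blocked target RNA library (0.1 nM) was mixed with 1 nM active affinity-purified piRISC carrying one synthetic guide, with or without 500 nM GTSF1 partner protein, in HEPES–potassium acetate buffer at 33 °C for 0–8 or 0–960 min. Uncleaved targets were sequenced and normalised to depth and to weakly complementary targets. Three trials were pooled, and k3 was capped at 0.0001 min^-1. The pre-steady-state cleavage rate came from a burst-and-steady-state fit.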
Take UCCUGGUACAGCUACCAUAGUAUUUAGUAA: the “pre-steady-state target cleavage rate” value came out at 0.28 ± 0.04.
For the sequence UCCUGGAUGUCGUUGCACAGUAUUUAGUUA, the “pre-steady-state target cleavage rate” value is 0.0899 ± 0.011.
The same measure, in the same setting: then UCCUGGAUGUGCAUGCUUAGUAUUUAGUUA, with 0.0349 ± 0.011; and UCCUGGAACACCUUGGAUAGUAUUUAGUUA, with 0.153 ± 0.021; and UCCUGCUACAGCUACGAUAGUAUUUAGUUA, with 0.243 ± 0.02.
As to UCCUGGAUGUCGUUGCAUUGUAUUUAGUUA, the “pre-steady-state target cleavage rate” value amounted to 0.0197 ± 0.0048.
Turning to UCCUGGAUGUGCUAGCUUAGUAUUUAGUUA, the “pre-steady-state target cleavage rate” value was 0.0596 ± 0.0098.
On the same count and under the same terms, then UCCUGGAUGAGCAUGCAUAGUAUUAAGUUA, with 0.22 ± 0.024; and UCCUGGAUGUGCAUGCAUAGUAUUUAGUAA, with 0.121 ± 0.017; and UCCUGGAACAGCUUGCAUAGUCAUUUAGUUA, with 0.0205 ± 0.008.
UCCUGGUACAGCAUGCAUAGUAUUUACUUA: the “pre-steady-state target cleavage rate” value is 0.0914 ± 0.025.
With UCCUGCAACAGCUUGCAUUGUAUUUAGUUA, the “pre-steady-state target cleavage rate” value was 0.262 ± 0.018.
Take UCCUGGAUCACCUUGCUUAGUAUUUAGUUA: the “pre-steady-state target cleavage rate” value was found to be 0.176 ± 0.025.
On the same count and under the same terms, then UCCUGGAACAGCUUGCAUAGUGAUUUAGUUA, with 0.0178 ± 0.007.
For the sequence UCCUGGAUGUGCAUGCAUACUAUUUAGUUA, the “pre-steady-state target cleavage rate” value stood at 0.0253 ± 0.0066.
On to UCCUGGAUGUCGUUGAAUAGUAUUUAGUUA, for which the “pre-steady-state target cleavage rate” value came to 0.0817 ± 0.015.
Consider UCCUGGUACAGCUAGCAUACUAUUUAGUUA, for which the “pre-steady-state target cleavage rate” value came out at 0.126 ± 0.026.
The same measure, in the same setting: then UCCUCCUACAGCUUGCAUUGUAUUUACUUA, with 0.145 ± 0.021; and UCCUGGAACUCGUUGCAUAGUAUUUAGUAA, with 0.165 ± 0.021.
Turning to UCCUGGAUGAGCUUGCAUAGUGAUUUAGUUA, the “pre-steady-state target cleavage rate” value was found to be 0.00836 ± 0.0043.
In the case of UCCUGGAUGUGCUUGCUUAGUAUUUAGUUA, the “pre-steady-state target cleavage rate” value was 0.094 ± 0.013.
Take UCCUGGAUGUCGUUGCAUAGUCUUUAGUUA: the “pre-steady-state target cleavage rate” value was determined as 0.0286 ± 0.0084.
Take UCCUGGAUGUCGUUGCAUAGUUUUUAGUUA: the “pre-steady-state target cleavage rate” value amounted to 0.00524 ± 0.0046.
In the case of UCCUGGUACAGCUUGCAUAGGUAUUUAGUUA, the “pre-steady-state target cleavage rate” value turned out to be 0.0078 ± 0.0065.
As for UCCUGGUACAGCAUGGAUAGUAUUUAGUUA, the “pre-steady-state target cleavage rate” value was 0.197 ± 0.019.
Consider UCCUGGAUGUCCUUCAUAGUAUUUAGUUA, for which the “pre-steady-state target cleavage rate” value turned out to be 0.0147 ± 0.004.
For the sequence UCCUGGAUCAGCUUGGAUAGUAUUAAGUUA, the “pre-steady-state target cleavage rate” value came to 0.162 ± 0.027.
Take UCCUGGAUGUGCUAGCAUACUAUUUAGUUA: the “pre-steady-state target cleavage rate” value was 0.0195 ± 0.0053.
Same read-out and setting: then UCCUGGAUGUCCAUGCAUAGUAUAUAGUUA, with 0.0181 ± 0.0064.
In the case of UCCUGCUACAGGUUGCAUAGUAUUUAGAUA, the “pre-steady-state target cleavage rate” value stood at 0.114 ± 0.033.
For the sequence UCCUGGAUCAGCAACCAUAGUAUUUAGAAA, the “pre-steady-state target cleavage rate” value came out at 0.00948 ± 0.0046.
For UCCUGGAUGUGUUGCAUAGUAUUUAGUUA, the “pre-steady-state target cleavage rate” value was determined as 0.173 ± 0.022.
For the sequence UCCUGGUACAGCUUGCAUAGCAUUUAGUUA, the “pre-steady-state target cleavage rate” value came out at 0.117 ± 0.03.
On to UCCUGGAUGUCGAAGCAUAGUAUUUGGUUA, for which the “pre-steady-state target cleavage rate” value was found to be 0.0178 ± 0.0055.
For the sequence UCCUCCUACAGCUUGCAUAGUAUUCUAGUUA, the “pre-steady-state target cleavage rate” value amounted to 0.316 ± 0.039.
Consider UCCUGGAUGUCGAAGCAUAGUAAUUUAGUUA, for which the “pre-steady-state target cleavage rate” value was determined as 0.0148 ± 0.0051.
As for UCCUCCUACAGCUUGCAUUGAAUUUAGUUA, the “pre-steady-state target cleavage rate” value is 0.0267 ± 0.008.
As for UCCUCCUUCAGCUUGCAUAGUAAUUAGUUA, the “pre-steady-state target cleavage rate” value is 0.211 ± 0.021.
UCCUGGAUGUCGAAGCAUAGUAGUUUAGUUA: the “pre-steady-state target cleavage rate” value was found to be 0.00907 ± 0.0034.
For UCCUGGAUGUCGUUGCAUAGUAUUUAGUCA, the “pre-steady-state target cleavage rate” value was determined as 0.146 ± 0.024.

Staying with this assay, now noted: auxiliary factor: none (no GTSF1).
In the case of UCCUGGUACAGCUACCAUAGUAUUUAGUAA, the “pre-steady-state target cleavage rate” value is 0.00528 ± 0.0023.
UCCUGGAUGUCGUUGCACAGUAUUUAGUUA: the “pre-steady-state target cleavage rate” value was 0.00642 ± 0.0028.
Take UCCUGGAUGUGCAUGCUUAGUAUUUAGUUA: the “pre-steady-state target cleavage rate” value is 0.0103 ± 0.0032.
In the case of UCCUGGAACACCUUGGAUAGUAUUUAGUUA, the “pre-steady-state target cleavage rate” value came out at 0.00568 ± 0.0025.
The same measure, in the same setting: then UCCUGCUACAGCUACGAUAGUAUUUAGUUA, with 0.00263 ± 0.0024; and UCCUGGAUGUCGUUGCAUUGUAUUUAGUUA, with 0.00572 ± 0.0024.
The same measure, in the same setting: then UCCUGGAUGUGCUAGCUUAGUAUUUAGUUA, with 0.00453 ± 0.0023.
On to UCCUGGAUGAGCAUGCAUAGUAUUAAGUUA, for which the “pre-steady-state target cleavage rate” value amounted to 0.00547 ± 0.0024.
With UCCUGGAUGUGCAUGCAUAGUAUUUAGUAA, the “pre-steady-state target cleavage rate” value is 0.00467 ± 0.0026.
With UCCUGGAACAGCUUGCAUAGUCAUUUAGUUA, the “pre-steady-state target cleavage rate” value was 0.00479 ± 0.0022.
As to UCCUGGUACAGCAUGCAUAGUAUUUACUUA, the “pre-steady-state target cleavage rate” value was 0.00419 ± 0.0038.
With UCCUGCAACAGCUUGCAUUGUAUUUAGUUA, the “pre-steady-state target cleavage rate” value stood at 0.0076 ± 0.0027.
The same measure, in the same setting: then UCCUGGAUCACCUUGCUUAGUAUUUAGUUA, with 0.008 ± 0.0023; and UCCUGGAACAGCUUGCAUAGUGAUUUAGUUA, with 0.00499 ± 0.0023; and UCCUGGAUGUGCAUGCAUACUAUUUAGUUA, with 0.00586 ± 0.0023.
As for UCCUGGAUGUCGUUGAAUAGUAUUUAGUUA, the “pre-steady-state target cleavage rate” value was found to be 0.0047 ± 0.0024.
With UCCUGGUACAGCUAGCAUACUAUUUAGUUA, the “pre-steady-state target cleavage rate” value was found to be 0.00435 ± 0.0028.
UCCUCCUACAGCUUGCAUUGUAUUUACUUA: the “pre-steady-state target cleavage rate” value worked out at 0.00286 ± 0.0022.
On the same count and under the same terms, then UCCUGGAACUCGUUGCAUAGUAUUUAGUAA, with 0.00378 ± 0.002.
For UCCUGGAUGAGCUUGCAUAGUGAUUUAGUUA, the “pre-steady-state target cleavage rate” value turned out to be 0.00434 ± 0.0027.
The same measure, in the same setting: then UCCUGGAUGUGCUUGCUUAGUAUUUAGUUA, with 0.0114 ± 0.0031.
Still for that read-out and setting: then UCCUGGAUGUCGUUGCAUAGUCUUUAGUUA, with 0.00414 ± 0.0025.
Same read-out and setting: then UCCUGGAUGUCGUUGCAUAGUUUUUAGUUA, with 0.00595 ± 0.0026; and UCCUGGUACAGCUUGCAUAGGUAUUUAGUUA, with 0.00574 ± 0.0037; and UCCUGGUACAGCAUGGAUAGUAUUUAGUUA, with 0.0172 ± 0.0046.
Consider UCCUGGAUGUCCUUCAUAGUAUUUAGUUA, for which the “pre-steady-state target cleavage rate” value came out at 0.00296 ± 0.0021.
UCCUGGAUCAGCUUGGAUAGUAUUAAGUUA: the “pre-steady-state target cleavage rate” value was 0.00386 ± 0.0022.
Consider UCCUGGAUGUGCUAGCAUACUAUUUAGUUA, for which the “pre-steady-state target cleavage rate” value turned out to be 0.00539 ± 0.002.
For the sequence UCCUGGAUGUCCAUGCAUAGUAUAUAGUUA, the “pre-steady-state target cleavage rate” value was found to be 0.00373 ± 0.0026.
Regarding UCCUGCUACAGGUUGCAUAGUAUUUAGAUA, the “pre-steady-state target cleavage rate” value was determined as 0.00283 ± 0.0027.
The same measure, in the same setting: then UCCUGGAUCAGCAACCAUAGUAUUUAGAAA, with < 0.0001.
The same measure, in the same setting: then UCCUGGAUGUGUUGCAUAGUAUUUAGUUA, with 0.00684 ± 0.0022.
The same measure, in the same setting: then UCCUGGUACAGCUUGCAUAGCAUUUAGUUA, with 0.00488 ± 0.0026; and UCCUGGAUGUCGAAGCAUAGUAUUUGGUUA, with 0.00505 ± 0.0019; and UCCUCCUACAGCUUGCAUAGUAUUCUAGUUA, with 0.00537 ± 0.0026.
UCCUGGAUGUCGAAGCAUAGUAAUUUAGUUA: the “pre-steady-state target cleavage rate” value amounted to 0.0059 ± 0.0018.
Turning to UCCUCCUACAGCUUGCAUUGAAUUUAGUUA, the “pre-steady-state target cleavage rate” value turned out to be 0.00236 ± 0.0021.
As for UCCUCCUUCAGCUUGCAUAGUAAUUAGUUA, the “pre-steady-state target cleavage rate” value came to 0.00503 ± 0.002.
UCCUGGAUGUCGAAGCAUAGUAGUUUAGUUA: the “pre-steady-state target cleavage rate” value was 0.00276 ± 0.0022.
As to UCCUGGAUGUCGUUGCAUAGUAUUUAGUCA, the “pre-steady-state target cleavage rate” value was 0.00639 ± 0.002.
